Experimental data taken from article PMC4336329 (PLoS ONE, 2015).
Out of some 310,000 compounds screened, about 14,000 (4.5%) showed an effect of 50% or more. Effects have a minus sign here. This excerpt belongs to a sample that is enriched for strong results.

Each compound was assayed against human ether-à-go-go-related gene (hERG) potassium channel (human, UniProt Q12809) (assay: primary screen, population patch clamp on CHO cells stably expressing hERG; higher = less effect of the substance).
human ether-à-go-go-related gene (hERG) potassium channel, sequence (Q12809 whole entry, looked up): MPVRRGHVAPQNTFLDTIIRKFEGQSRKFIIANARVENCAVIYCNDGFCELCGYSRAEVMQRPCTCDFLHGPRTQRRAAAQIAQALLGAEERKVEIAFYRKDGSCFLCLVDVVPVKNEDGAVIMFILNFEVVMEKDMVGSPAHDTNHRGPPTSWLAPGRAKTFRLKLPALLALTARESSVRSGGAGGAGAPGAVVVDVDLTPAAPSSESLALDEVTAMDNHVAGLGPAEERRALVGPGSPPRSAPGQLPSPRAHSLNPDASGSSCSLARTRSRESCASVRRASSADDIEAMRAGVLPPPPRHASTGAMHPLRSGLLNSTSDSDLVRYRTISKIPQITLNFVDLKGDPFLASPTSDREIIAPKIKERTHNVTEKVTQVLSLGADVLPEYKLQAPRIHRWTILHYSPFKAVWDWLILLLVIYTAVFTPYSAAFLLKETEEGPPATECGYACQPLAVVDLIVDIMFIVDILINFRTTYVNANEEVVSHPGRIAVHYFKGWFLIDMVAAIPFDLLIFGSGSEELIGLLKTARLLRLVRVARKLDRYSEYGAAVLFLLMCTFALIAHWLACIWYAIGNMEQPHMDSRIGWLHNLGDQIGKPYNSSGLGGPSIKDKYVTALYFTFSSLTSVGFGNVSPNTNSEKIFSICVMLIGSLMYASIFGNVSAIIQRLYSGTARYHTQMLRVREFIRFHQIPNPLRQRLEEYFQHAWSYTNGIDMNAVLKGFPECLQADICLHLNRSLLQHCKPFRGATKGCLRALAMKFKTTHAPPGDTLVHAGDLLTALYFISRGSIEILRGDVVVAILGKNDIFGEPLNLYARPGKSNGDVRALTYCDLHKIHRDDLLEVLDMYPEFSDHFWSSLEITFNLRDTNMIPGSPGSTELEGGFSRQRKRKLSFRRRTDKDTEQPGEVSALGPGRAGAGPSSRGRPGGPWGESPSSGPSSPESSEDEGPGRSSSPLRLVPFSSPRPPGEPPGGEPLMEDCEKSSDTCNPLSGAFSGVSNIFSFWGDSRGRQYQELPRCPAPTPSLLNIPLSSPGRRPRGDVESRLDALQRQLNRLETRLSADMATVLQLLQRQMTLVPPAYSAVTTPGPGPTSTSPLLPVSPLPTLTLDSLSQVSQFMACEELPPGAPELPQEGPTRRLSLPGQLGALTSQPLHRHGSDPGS
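Further: peak tail current of the secondary pulse compared with the same well before compound.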

| SMILES | hERG current change (%, negative = inhibition) at 10uM |
| --- | --- |
| CCCSc1nc(C)c2cc(C)cc(C)c2n1 | 10.9% |
| NS(=O)(=O)c1ccc(CCNC(=O)CSc2nc3ccccc3c(=O)n2CCN2CCOCC2)cc1 | 41.4% |
| Cc1ccccc1NS(=O)(=O)c1ccc(OCC(=O)NCc2cccnc2)cc1 | -32.8% |
| COc1ccc(C2=CC(c3c(C)nn(-c4ccccc4)c3Cl)n3nnnc3N2)cc1OC (stereo not shown) | 11.4% |
| O=C(COC(=O)c1ccccn1)Nc1ncc(C(F)(F)F)cc1Cl | -11.7% |
| COc1cccc(CC2(CO)CCCN(Cc3ccc(CN4CCCCC4)s3)C2)c1 (stereo not shown) | -22.1% |
| O=C(Nc1cccnc1)c1ccccc1NS(=O)(=O)c1ccc(F)cc1 | -11.5% |
| O=C(NC1(c2ccccc2)CC1)C1CCC(=O)N(Cc2ccc(Cl)cc2)C1 (stereo not shown) | -24.1% |
| Cc1ccc2[nH]c3c(c2c1)CN(C(=O)CN(C)CC1OCCO1)CC3 | 12.7% |
| COc1ccc(C(=O)NC(=S)Nc2ccc3[nH]c(=O)[nH]c3c2)cc1 | 15.5% |
| Cc1ccc(-c2ccc(=O)n(CC(=O)NCCCN3CCCCC3C)n2)cc1 (stereo not shown) | -10.3% |
| OCC1(Cc2cccc(C(F)(F)F)c2)CCN(Cc2cc(F)cc(F)c2)CC1 | -43.4% |
| Cl.Nc1ncnc2sc3c(c12)CCNC3 | 25.4% |
| CCN(CC(=O)Nc1c(F)cccc1F)C(=O)C1CCN(c2ncnc3sc(C)c(C)c23)CC1 | -57.8% |
| Cc1cccc(Cc2nnc(CCC(=O)N(C)C3CCOC3)o2)c1 (stereo not shown) | 18.6% |
| Cc1ccn2c(NCc3ccc4c(c3)OCO4)c(-c3ccc(O)cc3)nc2c1 | -11.6% |
| COc1ccc(Cl)cc1N(CC(=O)N1CCN(Cc2ccccc2)CC1)S(C)(=O)=O | -7.28% |
| Cc1ccc(CN2CC(C(=O)Nc3ccc(S(=O)(=O)Nc4cc(C)nc(C)n4)cc3)CC2=O)cc1 (stereo not shown) | 15.6% |
| Cc1c(NS(=O)(=O)c2ccc(Cl)c(C(=O)OC(C)C(=O)NCc3ccco3)c2)c(=O)n(-c2ccccc2)n1C (stereo not shown) | -77.5% |
| CC(/C=N/Nc1ccc2nncn2n1)=C\c1ccccc1 | -51.8% |
| COc1ccccc1C(=O)C1CCCN(Cc2cn[nH]c2C2CCCCC2)C1 (stereo not shown) | -31.5% |
| CN(CCOc1ccccc1)C(=O)c1ccc(OC2CCN(C(=O)C3CC3)CC2)cc1 | -25.7% |
| CCNC(=O)/C(=C\C=C\c1ccccc1)NC(=O)c1ccc(Br)o1 | -18.2% |

| SMILES | hERG current change (%, negative = inhibition) at 10uM |
| --- | --- |
| O=C1NC(=S)N/C1=C/c1cc([N+](=O)[O-])ccc1O | 12.8% |
| COc1cccc(CN2CCN(Cc3cccn3-c3cccnc3)CC2CCO)c1 (stereo not shown) | -71.4% |
| Cc1ccc(C(=O)CSc2ccccc2C(=O)O)cc1 | 16.9% |
| O=C(Nc1cccc(Cl)c1)NC1CCCCC1 | 8.14% |
| O=C(Nc1cccc(Cl)c1)/C(=C\c1cccnc1)NC(=O)c1ccco1 | -67% |
| CCC(=O)N/C(N)=N/c1nc2ccccc2o1 | -10.3% |
| O=C(Oc1ccc2ccccc2c1)C1CCC1 | 17% |
| O=C(Cc1ccsc1)NNC(=O)c1ccc(F)cc1 | -18.8% |
| COc1cc(C(=O)OCC(=O)N2CCCCC2C)ccc1OCc1c(C)noc1C (stereo not shown) | 6.3% |
| Cn1cc(C(c2ccccc2OCC(=O)O)c2cn(C)c3ccccc23)c2ccccc21 | 3.58% |
| O=C(COc1ccccc1)NNc1nc2c(F)cccc2s1 | 32.6% |
| O=C(NC1CCSc2ccccc21)c1ccc(Cl)c(S(=O)(=O)N2CCOCC2)c1 (stereo not shown) | 7.48% |
| Cc1cc(NC(=O)CCC(=O)N(Cc2ccc(F)cc2)C(C(=O)NC2CCCC2)c2ccco2)no1 (stereo not shown) | 0.819% |
| COc1ccc(N2CCN(C(c3cc(OC)ccc3OC)c3nnnn3CC3CCCO3)CC2)cc1.Cl (stereo not shown) | -9.64% |
| CCN(CC#CCC1(O)c2ccccc2-c2ccccc21)C(C)C | -9.99% |
| CCn1ccnc1CN(C)C(=O)C1CCC(=O)N(Cc2cccc(C(F)(F)F)c2)C1 (stereo not shown) | -22.8% |
| CCOC(=O)c1ccc2c(c1)n(Cc1ccccc1)c(C)[n+]2CC.[O-][Cl+3]([O-])([O-])[O-] | -7.56% |
| CN(C)CCNC(=O)/C(=C/c1ccc(-c2cccc([N+](=O)[O-])c2)o1)NC(=O)c1ccccc1 | -75.4% |
| O=C(NC1CCCC1)c1cc2c(=O)n3ccccc3nc2s1 | -9.33% |
| CCCCNS(=O)(=O)c1ccc2nc(-c3cccnc3)cc(C(=O)NCC(OC)OC)c2c1 | -2.03% |
| CCC(C(=O)Nc1ccccc1)c1ccccc1 (stereo not shown) | 7.86% |
| CCCCOc1nc2ccccc2c(=O)n1-c1ccccc1 | -11.6% |
| Cc1ccc(S(=O)(=O)N2CCCCC2C(=O)O)cc1 (stereo not shown) | 6.47% |

| SMILES | hERG current change (%, negative = inhibition) at 10uM |
| --- | --- |
| Cc1ccc(Cn2c(SCC(C)C)nc3c2c(=O)n(C)c(=O)n3C)cc1 | 4.03% |
| Cc1cccc(Oc2cnn(C(C)(C)C)c(=O)c2Cl)c1 | -10% |
| COc1ccc(-c2cc(C)no2)cc1S(=O)(=O)N1CCN(c2ccccc2F)CC1 | 3.36% |
| COc1ccc2c(=O)c3c(=O)n(-c4ccc(C)cc4)c(-c4ccccc4)nc3oc2c1 | 6.84% |
| OCCC1CN(Cc2cc3c(cc2Cl)OCO3)CCN1C1CCCC1 (stereo not shown) | -50.8% |
| COc1ccc(S(=O)(=O)N2CCN(Cc3cccc(OC)c3)CC2)cc1 | -28.6% |
| C=CCn1sc(N)c(C(=O)OCC)c1=S | 0.673% |
| CNC(=O)c1[nH]cnc1C(=O)Nc1ccc(OC)cc1 | 20.8% |
| CN1C(=O)C2(C(C#N)=C(N)N(c3ccc(Cl)cc3)C3=C2C(=O)CC(C)(C)C3)c2ccccc21 (stereo not shown) | -6.79% |
| Cc1ccc(C)c(N(C(=O)CCC(=O)Nc2cc(C)on2)C(C(=O)NC2CCCC2)c2ccco2)c1 (stereo not shown) | 10.2% |
| CCN1C(=O)CC(N2CCN(c3ccc(Cl)cc3)CC2)C1=O (stereo not shown) | -14% |
| O=C(NN1CC(=O)N(c2cc(Cl)cc(Cl)c2)CC1=O)c1sccc1Cl | -0.682% |
| CCCn1c(CN2CCCCC2CC)nc2c1c(=O)n(C)c(=O)n2C (stereo not shown) | -5.14% |
| Cc1ccc(C(C)C)c(OCc2nnc(SCC(=O)Nc3ncc(C)s3)n2C)c1 | -4.11% |
| Cl.c1ccc(CN2CCOCC2)cc1 | 22% |
| Cc1ccc(C(=O)OCC(=O)N2CCOCC2)cc1 | 15.6% |
| COc1ccc(NC(=O)Cn2c(=O)c(C)nc3ccccc32)cc1Cl | -2.07% |
| Cl.O=C(CN1CCCC1)Nc1cccc(Cl)c1 | -3.66% |
| C/C(=N\NC(=O)COc1ccccc1-c1ccccc1)c1ccccn1 | -6.93% |
| N#Cc1ccc(NC(=O)CNc2cc(S(=O)(=O)N3CCOCC3)ccc2NCC2CCCO2)cc1 (stereo not shown) | -70% |
| CC(=O)c1sc(NC(=O)c2oc3ccc(F)cc3c2C)nc1C | 0.318% |
| CN(C)C(=O)c1ccccc1Sc1ccc(Cl)cc1Cl | -70.4% |
| Cc1ccc(C(OCCN(C)C)c2cccc(C(F)(F)F)c2)cc1.O=C(O)/C=C\C(=O)O (stereo not shown) | -58.6% |

| SMILES | hERG current change (%, negative = inhibition) at 10uM |
| --- | --- |
| CC(C)C1Nc2ccc(S(N)(=O)=O)cc2C2C=CCC21 (stereo not shown) | 5.89% |
| CCOC(=O)N1CCN(CC(O)COc2cc(C)ccc2C(C)C)CC1.Cl (stereo not shown) | -26.8% |
| CCN1C(=O)c2ccccc2Sc2ccc(C(=O)NCCC(C)C)cc21 | -7.94% |
| COc1ccccc1C(=O)C1CCCN(Cc2cccc3nccnc23)C1 (stereo not shown) | -67.4% |
| COc1cc(CN(C)Cc2cccc3ccccc23)cc([N+](=O)[O-])c1O | 11.9% |
| CCC(C)N(C)Cc1cccc(C2(O)CCN(S(=O)(=O)c3ccc(F)c(C)c3)CC2)c1 (stereo not shown) | -72.4% |
| CC(=O)c1ccc(NC(=O)CS(=O)(=O)c2cn(CC(=O)N3CCOCC3)c3ccccc23)cc1 | -58.6% |
| Cc1cccc(S(=O)(=O)Nc2ccc(-n3c(C)nc4ccccc4c3=O)cc2)c1 | -55.9% |
| CC(=NC1CC1)c1c(-c2ccccc2)[nH]n(-c2nc3ccccc3s2)c1=O | 9.63% |
| CCCN1CNC(=S)N(CC2CCCO2)C1 (stereo not shown) | 5.19% |
| O=C(O)c1ccc(Br)cn1 | 9.73% |
| CC(C)(C)c1ccc(C(=O)Nc2cccc3c(=O)[nH][nH]c(=O)c23)cc1 | -9.65% |
| Oc1ccccc1C1NN=C(c2ccccc2)S1 (stereo not shown) | -15% |
| CCOc1ccc(C(=O)CCC(=O)NC(CC(C)C)C(=O)OC)cc1 (stereo not shown) | -2.17% |
| Cc1ccc(C)c(NC(=O)COC(=O)Cc2ccsc2)c1 | 33.1% |
| Cc1c(C)c2ccc(OC(C)C(=O)NC3CCN(Cc4ccccc4)CC3)cc2oc1=O (stereo not shown) | -54.2% |
| Cc1ccc2nc(N(CCCN(C)C)C(=O)c3ccc4c(c3)CCCC4)sc2c1.Cl | -71.5% |
| COc1ccc(C(=O)OCC(=O)Nc2c(C)cccc2C)cc1 | 17.4% |
| NC(=O)CSc1nccn1Cc1ccccc1 | 7.57% |
| Cc1ccc(N2CCN(CC(O)COc3ccccc3)CC2)cc1 (stereo not shown) | -50.9% |
| O=C(O)CCCCCCCCc1cn(Cc2ccc(C(=O)c3ccccc3)cc2)nn1 | 19.5% |
| O=C(c1cc(=O)c2ccccc2o1)N1CCN(c2ccccc2F)CC1 | -15.3% |
